High-throughput results as filed in PubChem.
In the library only some 2.9% were active in any assay of this set; here they are far more common.
DAGLB inh = DAGLB lipase inhibitors, primary screen, biochemical, fluorescence, HTS; inhibition, % at 5.17 µM; Diacylglycerol lipase-beta (Homo sapiens), Q8NCG7; actives 0.059% (n = 340,000); HEK293T DAGLB membrane lysate, EnzChek fluorogenic substrate; in the data active means inhibition above about 34%;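 further: 0% = enzyme with vehicle and 100% = wells lacking enzyme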
Target sequence (Q8NCG7 whole entry, looked up): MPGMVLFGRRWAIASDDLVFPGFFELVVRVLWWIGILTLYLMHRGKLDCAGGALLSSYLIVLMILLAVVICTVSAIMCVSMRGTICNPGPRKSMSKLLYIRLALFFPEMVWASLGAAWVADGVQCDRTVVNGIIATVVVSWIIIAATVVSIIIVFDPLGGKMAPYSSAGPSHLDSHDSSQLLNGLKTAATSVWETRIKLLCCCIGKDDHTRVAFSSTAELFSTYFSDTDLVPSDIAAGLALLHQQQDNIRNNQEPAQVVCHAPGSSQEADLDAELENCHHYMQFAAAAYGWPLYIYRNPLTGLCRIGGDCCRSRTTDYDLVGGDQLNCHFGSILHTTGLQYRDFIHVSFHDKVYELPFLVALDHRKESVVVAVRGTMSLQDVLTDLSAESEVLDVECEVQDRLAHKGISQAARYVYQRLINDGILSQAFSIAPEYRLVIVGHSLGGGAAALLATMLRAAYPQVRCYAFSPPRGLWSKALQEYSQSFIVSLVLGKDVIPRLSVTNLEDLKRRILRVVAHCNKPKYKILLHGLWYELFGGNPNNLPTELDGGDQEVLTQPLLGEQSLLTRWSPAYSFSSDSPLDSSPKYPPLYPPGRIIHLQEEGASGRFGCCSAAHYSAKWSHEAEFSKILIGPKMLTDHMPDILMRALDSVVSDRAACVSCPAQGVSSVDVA
Rtt109 HAT inh = inhibitors of C. albicans Rtt109/Vps75 HAT, primary screen, biochemical, ThioGlo CoA-SH fluorescence, plate reader; actives 0.16% (n = 330,000); inhibition, % at 34.9 µM; purified Rtt109/Vps75, 4 h; Histone acetyltransferase RTT109 (Candida albicans (strain SC5314 / ATCC MYA-2876)), …;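 active means inhibition of at least 50% in every replicate; inconclusive means best replicate reaches 50% inhibition but some replicates fall short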
sPLA2-III inh = human group III sPLA2 inhibitors, primary screen, biochemical, QFRET, BODIPY PC-A2 liposome substrate. Group 3 secretory phospholipase A2 (Homo sapiens), Q9NZ20. QFRET BODIPY PC-A2 liposome hydrolysis, fluorescence. inhibition, % at 12.2 µM. actives 0.56% (n = 370,000);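 active means inhibition above mean plus 3 SD of compounds lying within the high and low control bounds, cut at about 19% in these data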;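 further: 0% = median of test compound wells and 100% = no enzyme DMSO wells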
Myeloid diff MLP = induction of myeloid progenitor differentiation, primary screen, cell-based, flow cytometry, MLPCN library | actives 1% (n = 360,000) | ER-HoxA9 myeloid progenitors, lysozyme-GFP differentiation | calls only at 10 µM | AID 624256, 2012;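 active means normalized GFP-positive differentiation at or above the plate's own cutoff, the solvent-only control mean plus 3 SD; inconclusive means no clear call, values can overlap the other calls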;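 further: cells exposed to compound for four days before flow analysis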
ABHD5 PLIN5 PPI = ABHD5-PLIN5 interaction inhibitors, primary screen, cell lysate, split luciferase complementation, luminescence. Perilipin-5 (Homo sapiens) + 1-acylglycerol-3-phosphate O-acyltransferase ABHD5 (Homo …. Split G. princeps luciferase complementation, 4 h. actives 0.78% (n = 360,000). inhibition, % at 4 µM;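 active means inhibition above the mean inhibition across every tested compound plus 3 SD, cut at about 22% in these data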;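 further: 0% = DMSO only wells and the 100% control is not disclosed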
H9c2 protect = cardioprotection against H2O2-induced cell death, primary screen, uHTS, H9c2 cells, ATPLite luminescence; protection from H2O2 cell death, % at 20 µM; actives 0.63% (n = 360,000); H9c2 cardiomyocytes, H2O2 injury protection, 2 h;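 active means compounds giving at least 50% protection of heart cells from peroxide-induced death in the single-dose screen, raw or plate-pattern-corrected value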;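 further: 0% = DMSO wells with peroxide and 100% = DMSO wells without peroxide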
ABHD5-PLIN5 conf = ABHD5-PLIN5 interaction inhibitors, confirmation, biochemical, luminescence; shares compounds with ABHD5 PLIN5 PPI; actives 67% (n = 2,200); AID 651612, 2012; inhibition, % at 4 µM; in the data active means inhibition above about 23%;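 further: 0% = DMSO vehicle wells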
HNF4 counter = HNF4 dimerization inhibitors, counter-screen for ABHD5-PLIN5 interaction inhibitor project, biochemical, split-luciferase complementation, luminescence | actives 77% (n = 2,200) | inhibition, % at 4 µM | shares compounds with ABHD5 PLIN5 PPI;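 active means mean inhibition across replicate wells exceeding the computed hit threshold, cut at about 13% in these data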;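 further: light from luciferase halves that rejoin when HNF4 fusion proteins dimerize; 0% = DMSO only wells and the 100% control is not given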
* hit, by the source's call.

Screening Cc1nc(SCC(=O)N(C)Cc2ccco2)c2c(C)c(C)sc2n1 returned DAGLB inh -7, Rtt109 HAT inh 6, sPLA2-III inh 2, Myeloid diff MLP inactive, ABHD5 PLIN5 PPI 32*, H9c2 protect 1, ABHD5-PLIN5 conf 18 and HNF4 counter 22*.
For Nc1cc(=O)[nH]c(SCC(=O)N2CCc3ccccc3C2)n1 the results were DAGLB inh 14, Rtt109 HAT inh -5, sPLA2-III inh -1, Myeloid diff MLP inactive, ABHD5 PLIN5 PPI -5 and H9c2 protect -1.
Screening COc1ccc2ccccc2c1CN1CCSCC1 returned DAGLB inh -2, Rtt109 HAT inh -4, sPLA2-III inh 3, Myeloid diff MLP inactive, ABHD5 PLIN5 PPI -7 and H9c2 protect 1.
Screening Cc1cccc(NC(=O)c2ccc3c(c2)CCN3S(C)(=O)=O)c1C returned DAGLB inh -2, Rtt109 HAT inh -12, sPLA2-III inh 10, Myeloid diff MLP inactive, ABHD5 PLIN5 PPI -1 and H9c2 protect 4.
`COC(=O)CSc1[nH]c2ccc(F)cc2c1[N+](=O)[O-]` gave DAGLB inh -1, Rtt109 HAT inh inconclusive, sPLA2-III inh 2, Myeloid diff MLP inactive, ABHD5 PLIN5 PPI 25*, H9c2 protect 41, ABHD5-PLIN5 conf 44* and HNF4 counter 83*.
Cc1cc(-c2nn(-c3ccccc3F)cc2CN2CCN(c3ccncc3)CC2)c(C)s1 was read as DAGLB inh -3, Rtt109 HAT inh 5, sPLA2-III inh -40, Myeloid diff MLP inactive, ABHD5 PLIN5 PPI 28*, H9c2 protect 1, ABHD5-PLIN5 conf 7 and HNF4 counter -3.
CC1(C(=O)NCc2ccc(F)cc2)Oc2ccccc2NC1=O (stereo unspecified) was read as DAGLB inh 2, Rtt109 HAT inh 11, sPLA2-III inh -4, Myeloid diff MLP inactive, ABHD5 PLIN5 PPI -2 and H9c2 protect 3.
Screening CC(C)Cn1c(N)c(C(=O)COC(=O)/C=C/c2cccs2)c(=O)n(C)c1=O returned DAGLB inh -3, Rtt109 HAT inh 9, sPLA2-III inh -15, Myeloid diff MLP inactive, ABHD5 PLIN5 PPI 1 and H9c2 protect -27.
Screening COc1cc(OC)c(C(=O)/C=C/c2ccccc2)c(O)c1O returned DAGLB inh 1, Rtt109 HAT inh 13, sPLA2-III inh -4, Myeloid diff MLP inactive, ABHD5 PLIN5 PPI 39*, H9c2 protect -11, ABHD5-PLIN5 conf 50* and HNF4 counter 38*.
CCOC(=O)c1cc(CC)sc1/N=C/c1c(O)ccc2ccccc12 was read as DAGLB inh 0, Rtt109 HAT inh -3, sPLA2-III inh 3, Myeloid diff MLP inactive, ABHD5 PLIN5 PPI 2 and H9c2 protect 0.
For Cc1cc(Cl)ccc1C(=O)C1CCCN(C(=O)/C=C/c2cnn(C)c2)C1 (stereo unspecified) the results were DAGLB inh -1, Rtt109 HAT inh -1, sPLA2-III inh 1, Myeloid diff MLP inactive, ABHD5 PLIN5 PPI 3 and H9c2 protect 5.
`OC(c1cccc(Cl)c1)c1nc(-c2ccoc2)cs1` (stereo unspecified) gave sPLA2-III inh 0, Myeloid diff MLP inactive, ABHD5 PLIN5 PPI 27*, H9c2 protect 0, ABHD5-PLIN5 conf 47* and HNF4 counter 43*.
Screening CCOC(=O)C1=C(c2ccccc2)NC(=S)NC1c1cccc([N+](=O)[O-])c1 (stereo unspecified) returned DAGLB inh -2, Rtt109 HAT inh -2, sPLA2-III inh 16, Myeloid diff MLP inactive, ABHD5 PLIN5 PPI -5 and H9c2 protect 14.
Screening O=C(NCc1cccnc1)/C(=C\c1ccc(-c2ccc(Cl)c(Cl)c2)o1)S(=O)(=O)c1ccccc1 returned DAGLB inh 11, Rtt109 HAT inh 10, sPLA2-III inh -7, ABHD5 PLIN5 PPI 77*, H9c2 protect -9, ABHD5-PLIN5 conf 101* and HNF4 counter 97*.
C=CCNC(=O)/C(C#N)=C/c1c(C)nn(-c2ccc(Cl)cc2)c1Cl was read as DAGLB inh -1, sPLA2-III inh 0, Myeloid diff MLP inactive, ABHD5 PLIN5 PPI 34*, H9c2 protect -18, ABHD5-PLIN5 conf 41* and HNF4 counter 45*.
Screening CC1=NN(C(=O)c2ccc(Cn3nc(C)cc3C)o2)C(O)(C(F)(F)F)C1 (stereo unspecified) returned DAGLB inh 1, Rtt109 HAT inh 2, sPLA2-III inh -2, Myeloid diff MLP inactive, ABHD5 PLIN5 PPI 58*, H9c2 protect 6, ABHD5-PLIN5 conf 6 and HNF4 counter -2.
CCOC(=O)N1CCN(S(=O)(=O)c2ccc(C(=O)NNc3nc4ccc(Cl)cc4s3)cc2)CC1 was read as DAGLB inh 5, Rtt109 HAT inh 0, Myeloid diff MLP inactive, ABHD5 PLIN5 PPI 3 and H9c2 protect 30.
For COc1ccc(/C=C/C(=O)c2cc(F)ccc2OC(=O)c2ccccc2OC)cc1OC the results were DAGLB inh -1, Rtt109 HAT inh -2, sPLA2-III inh -20, ABHD5 PLIN5 PPI 63*, H9c2 protect 28, ABHD5-PLIN5 conf 78* and HNF4 counter 60*.
COC(=O)c1ccc(/C=C/C(=O)c2ccc(OC)c(OC)c2)cc1 was read as DAGLB inh 0, Rtt109 HAT inh 2, Myeloid diff MLP inactive, ABHD5 PLIN5 PPI 33*, H9c2 protect 20, ABHD5-PLIN5 conf 66* and HNF4 counter 61*.
`CCC(c1nnc(SCC(=O)Nc2ccc(C(N)=O)cc2)n1Cc1ccccc1)N(C)C` (stereo unspecified) gave DAGLB inh 4, Rtt109 HAT inh 1, sPLA2-III inh -1, Myeloid diff MLP inactive, ABHD5 PLIN5 PPI 2 and H9c2 protect 0.
O=C1C=CC(=Nc2ccc3c(c2)Cc2cc(F)ccc2-3)O1 was read as DAGLB inh -1, Rtt109 HAT inh 5, sPLA2-III inh 7, Myeloid diff MLP inactive, ABHD5 PLIN5 PPI 29*, H9c2 protect -3, ABHD5-PLIN5 conf 33* and HNF4 counter 60*.
